# According to PMC8384837, “Expanding the binding specificity for RNA recognition by a PUF domain”:
# Positions count from the first letter of the chain named.
# Key:
# Assay in all cases: yeast three-hybrid, YBZ-1, SC-Leu-His + 0.5 mM 3-AT, 4 days
# Conditions in all cases: tags: N-Gal4 AD-HA kept; label: inside an RPR1-promoter hybrid RNA with tandem MS2 sites; ssRNA
# PUM1 PUF domain R2-SWR = PUM1 PUF domain R2-SWR (Homo sapiens, UniProt Q14671 828-1176, N899S;Y900W;Q903R)
# In short: (§1)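 The interaction score is the log change in how often each variant appears, from input to selection. Frequencies came from PCR-amplified, Illumina-sequenced repeat regions of Pumilio-1 PUF domain libraries grown in strain YBZ-1 (LexA–MS2 coat fusion, HIS3 reporter) alongside matching RNA elements. Input plates were SC-Leu and selection plates were SC-Leu-His + 0.5 mM 3-AT, each for four days, and the log2 calculation used a pseudocount of 1 where a variant was absent.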
# PUM1 PUF domain R1-SRE = PUM1 PUF domain R1-SRE (Homo sapiens, UniProt Q14671 828-1176, Q867E)
# In short: as §1
# PUM1 PUF domain R1-KRS = PUM1 PUF domain R1-KRS (Homo sapiens, UniProt Q14671 828-1176, S863K;Q867S)
# In short: as §1
# PUM1 PUF domain R1-KCR = PUM1 PUF domain R1-KCR (Homo sapiens, UniProt Q14671 828-1176, S863K;R864C;Q867R)
# In short: as §1
# PUM1 PUF domain R1-RIM = PUM1 PUF domain R1-RIM (Homo sapiens, UniProt Q14671 828-1176, S863R;R864I;Q867M)
# In short: as §1
# PUM1 PUF domain R3-LNA = PUM1 PUF domain R3-LNA (Homo sapiens, UniProt Q14671 828-1176, C935L;R936N;Q939A)
# In short: as §1
# PUM1 PUF domain R3-MFG = PUM1 PUF domain R3-MFG (Homo sapiens, UniProt Q14671 828-1176, C935M;R936F;Q939G)
# In short: as §1
# PUM1 PUF domain R3-YRV = PUM1 PUF domain R3-YRV (Homo sapiens, UniProt Q14671 828-1176, C935Y;Q939V)
# In short: as §1
# PUM1 PUF domain R3-FCR = PUM1 PUF domain R3-FCR (Homo sapiens, UniProt Q14671 828-1176, C935F;R936C;Q939R)
# In short: as §1
# PUM1 PUF domain R8-QFP = PUM1 PUF domain R8-QFP (Homo sapiens, UniProt Q14671 828-1176, N1122Q;Y1123F;Q1126P)
# In short: as §1
# PUM1 PUF domain R5-NGS = PUM1 PUF domain R5-NGS (Homo sapiens, UniProt Q14671 828-1176, C1007N;R1008G;Q1011S)
# Chain of PUM1 PUF domain R5-NGS (Q14671 828-1176 C1007N/R1008G/Q1011S): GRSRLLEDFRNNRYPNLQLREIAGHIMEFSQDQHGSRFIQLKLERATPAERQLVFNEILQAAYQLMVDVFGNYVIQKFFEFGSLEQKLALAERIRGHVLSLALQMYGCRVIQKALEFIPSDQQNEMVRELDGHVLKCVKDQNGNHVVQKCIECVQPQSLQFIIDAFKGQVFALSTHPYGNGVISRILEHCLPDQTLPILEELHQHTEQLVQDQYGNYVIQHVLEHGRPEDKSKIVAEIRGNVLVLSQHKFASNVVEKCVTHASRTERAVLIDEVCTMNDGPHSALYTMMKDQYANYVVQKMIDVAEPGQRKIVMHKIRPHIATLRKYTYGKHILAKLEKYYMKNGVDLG
# In short: as §1
# PUM1 PUF domain R5-KAC = PUM1 PUF domain R5-KAC (Homo sapiens, UniProt Q14671 828-1176, C1007K;R1008A;Q1011C)
# In short: as §1
# PUM1 PUF domain R5-RQD = PUM1 PUF domain R5-RQD (Homo sapiens, UniProt Q14671 828-1176, C1007R;R1008Q;Q1011D)
# In short: as §1
# PUM1 PUF domain R7-LTV = PUM1 PUF domain R7-LTV (Homo sapiens, UniProt Q14671 828-1176, S1079L;N1080T;E1083V)
# Chain of PUM1 PUF domain R7-LTV (Q14671 828-1176 S1079L/N1080T/E1083V): as the sequence (Q14671 828-1176 C1007N/R1008G/Q1011S) above, with N180C, G181R, S184Q, S252L, N253T, E256V counted along it
# In short: as §1
# PUM1 PUF domain R6-RWW = biological target: T1, PUM1 PUF domain R6-RWW (Homo sapiens, UniProt Q14671 828-1176, N1043R;Y1044W;Q1047W)
# T1 sequence: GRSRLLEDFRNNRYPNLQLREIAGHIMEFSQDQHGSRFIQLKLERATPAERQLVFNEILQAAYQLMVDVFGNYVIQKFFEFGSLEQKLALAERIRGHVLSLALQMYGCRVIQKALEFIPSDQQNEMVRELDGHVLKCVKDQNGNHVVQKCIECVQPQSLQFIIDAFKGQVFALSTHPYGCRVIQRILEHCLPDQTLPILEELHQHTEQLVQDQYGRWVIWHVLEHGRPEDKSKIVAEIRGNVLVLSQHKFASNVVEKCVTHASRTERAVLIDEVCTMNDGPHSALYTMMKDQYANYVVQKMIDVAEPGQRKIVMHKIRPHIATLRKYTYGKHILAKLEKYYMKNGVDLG
# In short: as §1
# PUM1 PUF domain R3-LYT = PUM1 PUF domain R3-LYT (Homo sapiens, UniProt Q14671 828-1176, C935L;R936Y;Q939T)
# In short: as §1
# PUM1 PUF domain R3-LWK = PUM1 PUF domain R3-LWK (Homo sapiens, UniProt Q14671 828-1176, C935L;R936W;Q939K)
# In short: as §1
# PUM1 PUF domain R6-FYM = biological target: T2, PUM1 PUF domain R6-FYM (Homo sapiens, UniProt Q14671 828-1176, N1043F;Q1047M)
# T2 sequence: T1 sequence with R216F, W217Y, W220M
# In short: as §1
# PUM1 PUF domain R3-VRN = PUM1 PUF domain R3-VRN (Homo sapiens, UniProt Q14671 828-1176, C935V;Q939N)
# In short: as §1
# PUM1 PUF domain R3-KSS = PUM1 PUF domain R3-KSS (Homo sapiens, UniProt Q14671 828-1176, C935K;R936S;Q939S)
# In short: as §1
# Chain of PUM1 PUF domain R2-SWR (Q14671 828-1176 N899S/Y900W/Q903R): as the sequence (Q14671 828-1176 C1007N/R1008G/Q1011S) above, with N72S, Y73W, Q76R, N180C, G181R, S184Q counted along it
sequence,measurement,setting,value
GGCUAGAACUAGUGGAUCCCCCGGCGCCCGGCGGCUCGAGCCCGGGUAAGUGUAAACAGUCUGCAUGCCGCCGGGCGCCAUGCCUGCAGGUCGACUCUAGAAAACAUG,binding signal,PUM1 PUF domain R2-SWR,4.79 log2 enrichment (interaction score)
GGCUAGAACUAGUGGAUCCCCCGGCGCCCGGCGGCUCGAGCCCGGGUAAGUGUAAAUGGUCUGCAUGCCGCCGGGCGCCAUGCCUGCAGGUCGACUCUAGAAAACAUG,binding signal,PUM1 PUF domain R1-SRE,4.42 log2 enrichment (interaction score)
same,binding signal,PUM1 PUF domain R1-KRS,2.96 log2 enrichment (interaction score)
same,binding signal,PUM1 PUF domain R1-KCR,2.46 log2 enrichment (interaction score)
GGCUAGAACUAGUGGAUCCCCCGGCGCCCGGCGGCUCGAGCCCGGGUAAGUGUAAAUUGUCUGCAUGCCGCCGGGCGCCAUGCCUGCAGGUCGACUCUAGAAAACAUG,binding signal,PUM1 PUF domain R1-RIM,3.48 log2 enrichment (interaction score)
same,binding signal,PUM1 PUF domain R1-KRS,4.93 log2 enrichment (interaction score)
same,binding signal,PUM1 PUF domain R1-KCR,5.43 log2 enrichment (interaction score)
GGCUAGAACUAGUGGAUCCCCCGGCGCCCGGCGGCUCGAGCCCGGGUAAGUGUAAGUAGUCUGCAUGCCGCCGGGCGCCAUGCCUGCAGGUCGACUCUAGAAAACAUG,binding signal,PUM1 PUF domain R3-LNA,3.41 log2 enrichment (interaction score)
same,binding signal,PUM1 PUF domain R3-MFG,5.73 log2 enrichment (interaction score)
same,binding signal,PUM1 PUF domain R3-YRV,4.59 log2 enrichment (interaction score)
same,binding signal,PUM1 PUF domain R3-FCR,5.77 log2 enrichment (interaction score)
GGCUAGAACUAGUGGAUCCCCCGGCGCCCGGCGGCUCGAGCCCGGGUAAGCGUAAAUAGUCUGCAUGCCGCCGGGCGCCAUGCCUGCAGGUCGACUCUAGAAAACAUG,binding signal,PUM1 PUF domain R8-QFP,4.49 log2 enrichment (interaction score)
GGCUAGAACUAGUGGAUCCCCCGGCGCCCGGCGGCUCGAGCCCGGGUAAGUGUUAAUAGUCUGCAUGCCGCCGGGCGCCAUGCCUGCAGGUCGACUCUAGAAAACAUG,binding signal,PUM1 PUF domain R5-NGS,4.12 log2 enrichment (interaction score)
same,binding signal,PUM1 PUF domain R5-KAC,3.67 log2 enrichment (interaction score)
GGCUAGAACUAGUGGAUCCCCCGGCGCCCGGCGGCUCGAGCCCGGGUAAGUGUCAAUAGUCUGCAUGCCGCCGGGCGCCAUGCCUGCAGGUCGACUCUAGAAAACAUG,binding signal,PUM1 PUF domain R5-RQD,3.67 log2 enrichment (interaction score)
same,binding signal,PUM1 PUF domain R5-KAC,4.63 log2 enrichment (interaction score)
GGCUAGAACUAGUGGAUCCCCCGGCGCCCGGCGGCUCGAGCCCGGGUAAGUUUAAAUAGUCUGCAUGCCGCCGGGCGCCAUGCCUGCAGGUCGACUCUAGAAAACAUG,binding signal,PUM1 PUF domain R7-LTV,4.94 log2 enrichment (interaction score)
GGCUAGAACUAGUGGAUCCCCCGGCGCCCGGCGGCUCGAGCCCGGGUAAGUGUAAAUCGUCUGCAUGCCGCCGGGCGCCAUGCCUGCAGGUCGACUCUAGAAAACAUG,binding signal,PUM1 PUF domain R1-KRS,5.16 log2 enrichment (interaction score)
same,binding signal,PUM1 PUF domain R1-KCR,7.51 log2 enrichment (interaction score)
GGCUAGAACUAGUGGAUCCCCCGGCGCCCGGCGGCUCGAGCCCGGGUAAGUGUAAAUAGUCUGCAUGCCGCCGGGCGCCAUGCCUGCAGGUCGACUCUAGAAAACAUG,binding signal,PUM1 PUF domain R6-RWW,4.3 log2 enrichment (interaction score)
same,binding signal,PUM1 PUF domain R3-LYT,3.3 log2 enrichment (interaction score)
same,binding signal,PUM1 PUF domain R3-LWK,3.42 log2 enrichment (interaction score)
same,binding signal,PUM1 PUF domain R6-FYM,2.99 log2 enrichment (interaction score)
same,binding signal,PUM1 PUF domain R3-MFG,2.43 log2 enrichment (interaction score)
same,binding signal,PUM1 PUF domain R3-YRV,0.2 log2 enrichment (interaction score)
same,binding signal,PUM1 PUF domain R3-VRN,3.59 log2 enrichment (interaction score)
GGCUAGAACUAGUGGAUCCCCCGGCGCCCGGCGGCUCGAGCCCGGGUAAGUGUAAUUAGUCUGCAUGCCGCCGGGCGCCAUGCCUGCAGGUCGACUCUAGAAAACAUG,binding signal,PUM1 PUF domain R3-LNA,2.71 log2 enrichment (interaction score)
same,binding signal,PUM1 PUF domain R3-KSS,2.98 log2 enrichment (interaction score)
same,binding signal,PUM1 PUF domain R3-LYT,5.26 log2 enrichment (interaction score)
same,binding signal,PUM1 PUF domain R3-LWK,5.28 log2 enrichment (interaction score)
same,binding signal,PUM1 PUF domain R3-MFG,4.71 log2 enrichment (interaction score)
same,binding signal,PUM1 PUF domain R3-YRV,0.78 log2 enrichment (interaction score)
same,binding signal,PUM1 PUF domain R3-FCR,1.6 log2 enrichment (interaction score)
